# From PubChem BioAssay (NCATS)
# Several values for one entry are separate records, joined by “and”; a condition that tells them apart may be missing. Equal entries are not always repeated. Values without a mark were called inactive. Records with an inconclusive call do not appear. Entries that show only a call come without a potency. Activity calls are given as the source filed them. Unless noted, the call rests on the fitted dose curve; in most records, active means well fitted curve in the direction sought with a large enough effect; inconclusive means small, poorly fitted or top-dose-only effect, or another doubt; inactive means no such curve, though single readings can be large; an effect the other way counts as inactive or inconclusive.
# How the values were obtained:
# CASKI = experiment: Primary qHTS to identify gynecologic anti-cancer compounds using libraries of approved drugs and bioactive compounds (AID 1345084); details: Gynecologic cancer cell panel viability, ATPlite luminescence, 48 h; series mostly up to 57.5 µM; further: nearly all actives have a fitted effect of over 55% in size
# Procedure, shortened: (§1)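 Luminescence from the ATPlite ATP-monitoring reagent indicates viable cell number; lower signal means cytotoxicity. Cells received compound 16 h after seeding and were exposed for 48 h across five concentrations.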
# Es-2 = experiment: as above; details: Gynecologic cancer cell panel viability, ATPlite luminescence, 48 h; series mostly up to 57.5 µM
# Procedure, shortened: as §1
# HeLa = experiment: as above; details: Gynecologic cancer cell panel viability, ATPlite luminescence, 48 h; series mostly up to 57.5 µM
# Procedure, shortened: as §1
# Hek293T = experiment: as above; details: Gynecologic cancer cell panel viability, ATPlite luminescence, 48 h, control line for the selectivity index; series mostly up to 57.5 µM
# Procedure, shortened: as §1
# JEG-3 = experiment: as above; details: Gynecologic cancer cell panel viability, ATPlite luminescence, 48 h; series mostly up to 57.5 µM
# Procedure, shortened: as §1
# OV90 = experiment: as above; details: Gynecologic cancer cell panel viability, ATPlite luminescence, 48 h; series mostly up to 57.5 µM
# Procedure, shortened: as §1
# PA-1 = experiment: as above; details: Gynecologic cancer cell panel viability, ATPlite luminescence, 48 h; series mostly up to 57.5 µM
# Procedure, shortened: as §1
# SKOV3 = experiment: as above; details: Gynecologic cancer cell panel viability, ATPlite luminescence, 48 h; series mostly up to 57.5 µM
# Procedure, shortened: as §1
# Tov-21-G = experiment: as above; details: Gynecologic cancer cell panel viability, ATPlite luminescence, 48 h; series mostly up to 57.5 µM
# Procedure, shortened: as §1
# Tov112D = experiment: as above; details: Gynecologic cancer cell panel viability, ATPlite luminescence, 48 h; series mostly up to 57.5 µM
# Procedure, shortened: as §1
# [1] = Drug repurposing screens with cells derived from glioblastoma tumor samples (AID 1345199); details: GBM patient neurospheres viability, ATP luminescence, 48 h; further: nearly all actives have a fitted effect of over 40% in size; further: potency means the concentration at half of the fitted maximal effect
# Procedure, shortened: (§2)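 Four patient lines of CD133+ GBM neurospheres were screened at several concentrations; hits were retested in those lines plus three slower-growing GBM lines, using 48-hour treatment and ATP-based viability.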
# astro = experiment: as above; details: viability, ATP luminescence, 48 h; series mostly up to 45.9 µM
# Procedure, shortened: as §2
# [2] = biological target: Nuclear receptor subfamily 1 group I member 2 (Rattus norvegicus) (UniProt Q9R1A7); experiment: qHTS assay for small molecule activators of the rat pregnane X receptor (rPXR) signaling pathway (AID 651751; call rule not given here); details: rPXR reporter cells, luciferase (One-Glo), 24 h
# Nuclear receptor subfamily 1 group I member 2 (Rattus norvegicus), sequence (Q9R1A7 whole entry, looked up): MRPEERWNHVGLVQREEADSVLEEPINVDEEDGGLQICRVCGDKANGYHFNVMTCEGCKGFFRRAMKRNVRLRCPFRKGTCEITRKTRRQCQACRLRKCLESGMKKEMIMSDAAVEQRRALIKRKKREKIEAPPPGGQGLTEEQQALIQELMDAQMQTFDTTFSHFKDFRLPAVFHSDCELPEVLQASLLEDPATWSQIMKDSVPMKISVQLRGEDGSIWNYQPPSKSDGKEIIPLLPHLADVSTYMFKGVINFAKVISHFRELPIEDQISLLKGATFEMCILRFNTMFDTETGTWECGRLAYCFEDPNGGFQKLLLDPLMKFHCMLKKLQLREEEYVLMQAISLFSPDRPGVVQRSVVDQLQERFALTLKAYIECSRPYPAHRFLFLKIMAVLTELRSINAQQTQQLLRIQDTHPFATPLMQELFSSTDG
# [3] = qHTS assay for small molecule activators of the human pregnane X receptor (PXR) signaling pathway (AID 720659; call rule not given here); details: DPX-2 HepG2 CYP3A4-luciferase, 24 h; series mostly up to 92.3 µM
# [4] = at 45.9 µM (top of the series), tumour line B
# [5] = at 45.9 µM (top of the series), tumour line D
# [6] = at 46 µM (top of the series), tumour line A
# [7] = at 46.1 µM (top of the series), tumour line C
# [8] = at 20 µM (top of the series), tumour line C
# [9] = at 21.2 µM (top of the series), tumour line B
# [10] = at 21.2 µM (top of the series), tumour line D
# [11] = at 21.3 µM (top of the series), tumour line A
structure (smiles),measurement,setting,value
C[C@@H]1CCN(C(=O)[C@H](CCCN=C(N)N)NS(=O)(=O)c2cccc3c2NC[C@H](C)C3)[C@@H](C(=O)O)C1,Potency,CASKI,inactive
same,Potency,Es-2,inactive
same,Potency,HeLa,inactive
same,Potency,Hek293T,inactive
same,Potency,JEG-3,inactive
same,Potency,OV90,inactive
same,Potency,PA-1,inactive
same,Potency,SKOV3,inactive
same,Potency,Tov-21-G,inactive
same,Potency,Tov112D,inactive
same,"activity, negative = cell killing",[1]; [4],7.31%
same,"activity, negative = cell killing",[1]; [5],-6.42%
same,"activity, negative = cell killing",[1]; [6],-6.41%
same,"activity, negative = cell killing",[1]; [7],-2.45%
same,Potency,astro,inactive
C[C@H](N)[C@H](O)c1cccc(O)c1,Potency,CASKI,inactive
same,Potency,Es-2,inactive
same,Potency,HeLa,inactive
same,Potency,Hek293T,inactive
same,Potency,JEG-3,inactive
same,Potency,OV90,inactive
same,Potency,PA-1,inactive
same,Potency,SKOV3,inactive
same,Potency,Tov-21-G,inactive
same,Potency,Tov112D,inactive
same,"activity, negative = cell killing",[1]; [8],-4.02%
same,"activity, negative = cell killing",[1]; [9],-13%
same,"activity, negative = cell killing",[1]; [10],-3.31%
same,"activity, negative = cell killing",[1]; [11],-12.7%
same,Potency,astro,inactive
CCCCC/C(C=O)=C\c1ccccc1,Potency,CASKI,inactive
same,Potency,Es-2,inactive
same,Potency,HeLa,inactive
same,Potency,Hek293T,inactive
same,Potency,JEG-3,inactive
same,Potency,OV90,inactive
same,Potency,PA-1,inactive
same,Potency,SKOV3,inactive
same,Potency,Tov-21-G,inactive
same,Potency,Tov112D,inactive
same,"activity, negative = cell killing",[1]; [4],-2.87%
same,"activity, negative = cell killing",[1]; [5],-16.9%
same,"activity, negative = cell killing",[1]; [6],-24.2%
same,"activity, negative = cell killing",[1]; [7],-7.86%
same,Potency,astro,inactive
CN(C)CCOC(C)(c1ccccc1)c1ccccn1 (stereo not drawn),Potency,CASKI,inactive
same,Potency,Es-2,inactive
same,Potency,HeLa,inactive
same,Potency,Hek293T,inactive
same,Potency,JEG-3,inactive
same,Potency,OV90,inactive
same,Potency,PA-1,inactive
same,Potency,SKOV3,inactive
same,Potency,Tov-21-G,inactive
same,Potency,Tov112D,inactive
same,"activity, negative = cell killing",[1]; [4],-6.13%
same,"activity, negative = cell killing",[1]; [5],-4.11%
same,"activity, negative = cell killing",[1]; [7],-0.022%
same,Potency,[1]; tumour line A,15.8 µM (active)
same,Potency,astro,inactive
same,max response,[2],2.43%
same,outcome,[3],inactive
O=C1O[C@H]([C@@H](O)CO)C(O)=C1O,Potency,CASKI,inactive
same,Potency,Es-2,inactive
same,Potency,HeLa,inactive
same,Potency,Hek293T,inactive
same,Potency,JEG-3,inactive
same,Potency,OV90,inactive
same,Potency,PA-1,inactive
same,Potency,SKOV3,inactive
same,Potency,Tov-21-G,inactive
same,Potency,Tov112D,inactive
same,"activity, negative = cell killing",[1]; [4],-10.4% and -5.65%
same,"activity, negative = cell killing",[1]; [5],-12.1% and -20.9%
same,"activity, negative = cell killing",[1]; [6],-0.597%
same,"activity, negative = cell killing",[1]; [7],-3.99% and -11%
same,Potency,astro,inactive
same,max response,[2],2.78% and -0.0955%
same,outcome,[3],inactive
Nc1ccc(S(=O)(=O)NC(=O)c2ccccc2)cc1,Potency,CASKI,inactive
same,Potency,Es-2,inactive
same,Potency,HeLa,inactive
same,Potency,Hek293T,inactive
same,Potency,JEG-3,inactive
same,Potency,OV90,inactive
same,Potency,PA-1,inactive
same,Potency,SKOV3,inactive
same,Potency,Tov-21-G,inactive
same,Potency,Tov112D,inactive
same,"activity, negative = cell killing",[1]; [8],-23.5%
same,"activity, negative = cell killing",[1]; [9],-10.1%
same,"activity, negative = cell killing",[1]; [10],-27.1%
same,"activity, negative = cell killing",[1]; [11],-8.76%
same,Potency,astro,inactive
NC(CSCC(=O)O)C(=O)O (stereo not drawn),Potency,CASKI,inactive
same,Potency,Es-2,inactive
same,Potency,HeLa,inactive
same,Potency,Hek293T,inactive
same,Potency,JEG-3,inactive
same,Potency,OV90,inactive
same,Potency,PA-1,inactive
same,Potency,SKOV3,inactive
same,Potency,Tov-21-G,inactive
same,Potency,Tov112D,inactive
same,"activity, negative = cell killing",[1]; [4],-1.36%
same,"activity, negative = cell killing",[1]; [5],-6.13%
same,"activity, negative = cell killing",[1]; [6],-25.4%
same,"activity, negative = cell killing",[1]; [7],-7.6%
same,Potency,astro,inactive
OCC(CO)N[C@H]1C[C@](O)(CO)[C@@H](O)[C@H](O)[C@H]1O,Potency,CASKI,inactive
same,Potency,Es-2,inactive
same,Potency,HeLa,inactive
same,Potency,Hek293T,inactive
same,Potency,JEG-3,inactive
same,Potency,OV90,inactive
same,Potency,PA-1,inactive
same,Potency,SKOV3,inactive
same,Potency,Tov-21-G,inactive
same,Potency,Tov112D,inactive
same,"activity, negative = cell killing",[1]; [4],-9.88%
same,"activity, negative = cell killing",[1]; [5],10.9%
same,"activity, negative = cell killing",[1]; [6],-13.3%
same,"activity, negative = cell killing",[1]; [7],-4.04%
same,Potency,astro,inactive
CC(O)COc1ccccc1 (stereo not drawn),Potency,CASKI,inactive
same,Potency,Es-2,inactive
same,Potency,HeLa,inactive
same,Potency,Hek293T,inactive
same,Potency,JEG-3,inactive
same,Potency,OV90,inactive
same,Potency,PA-1,inactive
same,Potency,SKOV3,inactive
same,Potency,Tov-21-G,inactive
same,Potency,Tov112D,inactive
same,"activity, negative = cell killing",[1]; [4],-16.3%
same,"activity, negative = cell killing",[1]; [5],2.5%
same,"activity, negative = cell killing",[1]; [6],-19.2%
same,"activity, negative = cell killing",[1]; [7],-0.412%
same,Potency,astro,inactive
same,max response,[2],0.833%
same,outcome,[3],inactive
CC(=O)NC(Cc1ccccc1)C(=O)O (stereo not drawn),Potency,CASKI,inactive
same,Potency,Es-2,inactive
same,Potency,HeLa,inactive
same,Potency,Hek293T,inactive
same,Potency,JEG-3,inactive
same,Potency,OV90,inactive
same,Potency,PA-1,inactive
same,Potency,SKOV3,inactive
same,Potency,Tov-21-G,inactive
same,Potency,Tov112D,inactive
same,"activity, negative = cell killing",[1]; [4],-12.3%
same,"activity, negative = cell killing",[1]; [5],-6.53%
same,"activity, negative = cell killing",[1]; [6],-20.1%
same,"activity, negative = cell killing",[1]; [7],-23.9%
same,Potency,astro,inactive
Cc1cc2nc3c(=O)[nH]c(=O)nc-3n(C[C@H](O)[C@H](O)[C@H](O)CO)c2cc1C,Potency,CASKI,inactive
same,Potency,Es-2,inactive
same,Potency,HeLa,inactive
same,Potency,Hek293T,inactive
same,Potency,JEG-3,inactive
same,Potency,OV90,inactive
same,Potency,PA-1,inactive
same,Potency,SKOV3,inactive
same,Potency,Tov-21-G,inactive
same,Potency,Tov112D,inactive
same,"activity, negative = cell killing",[1]; [4],-19.3% and -6.89%
same,"activity, negative = cell killing",[1]; [5],-1.31% and -6.94%
same,"activity, negative = cell killing",[1]; [6],-12.8% and -5.49%
same,"activity, negative = cell killing",[1]; [7],-0.108% and 21.1%
same,Potency,astro,inactive
same,max response,[2],2.07%
Cn1cc[nH]c1=S,Potency,CASKI,inactive
same,Potency,Es-2,inactive
same,Potency,HeLa,inactive
same,Potency,Hek293T,inactive
same,Potency,JEG-3,inactive
same,Potency,OV90,inactive
same,Potency,PA-1,inactive
same,Potency,SKOV3,inactive
same,Potency,Tov-21-G,inactive
same,Potency,Tov112D,inactive
same,"activity, negative = cell killing",[1]; [8],3.07%
same,"activity, negative = cell killing",[1]; [9],-12.9%
same,"activity, negative = cell killing",[1]; [10],-12.3%
same,"activity, negative = cell killing",[1]; [11],-28.7%
same,Potency,astro,inactive
COc1ccc(Cl)cc1C(=O)NCCc1ccc(S(=O)(=O)NC(=O)NC2CCCCC2)cc1,Potency,CASKI,inactive
same,Potency,Es-2,inactive
same,Potency,HeLa,inactive
same,Potency,Hek293T,inactive
same,Potency,JEG-3,inactive
same,Potency,OV90,inactive
same,Potency,PA-1,inactive
same,Potency,SKOV3,inactive
same,Potency,Tov-21-G,inactive
same,Potency,Tov112D,inactive
same,"activity, negative = cell killing",[1]; [4],5.08%
same,"activity, negative = cell killing",[1]; [5],-17.4%
same,"activity, negative = cell killing",[1]; [6],-29%
same,"activity, negative = cell killing",[1]; [7],-8.3%
same,Potency,astro,inactive
same,max response,[2],1.29%
